# Laboratory results published in PubChem BioAssay AID623888 (Vanderbilt Specialized Chemistry Center, 2012).
# Molecular target: Metabotropic glutamate receptor 3 (Rattus norvegicus) (UniProt P31422)
# Experiment: PubChem AID 623888
# Settings: HEK/GIRK rat mGlu3, thallium flux fluorescence, Schild, at 3 µM; % glutamate max: glutamate max response with compound, stronger effect = lower value; glutamate EC50 fold shift: stronger effect = higher value
# Sequence of Metabotropic glutamate receptor 3 (Rattus norvegicus) (P31422 whole entry, looked up): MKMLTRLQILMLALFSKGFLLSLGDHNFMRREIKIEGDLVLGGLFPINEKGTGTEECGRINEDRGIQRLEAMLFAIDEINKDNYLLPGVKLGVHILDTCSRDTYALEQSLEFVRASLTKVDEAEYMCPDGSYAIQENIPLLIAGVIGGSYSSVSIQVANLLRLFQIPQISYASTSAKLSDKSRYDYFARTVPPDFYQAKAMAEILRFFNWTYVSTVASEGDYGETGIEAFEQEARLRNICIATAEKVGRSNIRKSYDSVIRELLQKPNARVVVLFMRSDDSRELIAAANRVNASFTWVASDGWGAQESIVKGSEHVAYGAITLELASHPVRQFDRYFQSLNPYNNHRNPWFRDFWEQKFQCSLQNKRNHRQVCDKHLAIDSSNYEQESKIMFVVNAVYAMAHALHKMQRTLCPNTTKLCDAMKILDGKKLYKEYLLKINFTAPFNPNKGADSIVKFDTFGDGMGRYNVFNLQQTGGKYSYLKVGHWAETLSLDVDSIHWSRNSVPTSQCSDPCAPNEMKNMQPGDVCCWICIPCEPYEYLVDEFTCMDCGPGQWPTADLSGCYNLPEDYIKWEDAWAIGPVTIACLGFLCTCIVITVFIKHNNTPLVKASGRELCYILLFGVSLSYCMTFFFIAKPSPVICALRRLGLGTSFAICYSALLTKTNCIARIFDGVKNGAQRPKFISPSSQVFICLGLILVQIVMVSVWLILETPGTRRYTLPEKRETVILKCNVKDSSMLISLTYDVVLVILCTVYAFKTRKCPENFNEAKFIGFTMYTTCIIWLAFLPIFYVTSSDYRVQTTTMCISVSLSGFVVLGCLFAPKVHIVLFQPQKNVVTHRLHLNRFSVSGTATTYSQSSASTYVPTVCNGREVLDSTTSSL
smiles,measurement,value
COc1ccc(C#Cc2ccc(C(=O)N3CCC[C@@H](CO)C3)cc2)cc1,% glutamate max,88.9%
same,glutamate EC50 fold shift,1.48
